Compound activity from PubChem BioAssay.
Shown are actives, neighbours in structure and some others; about 10% of the full set was active somewhere.
GPT2 inhibitor – GPT2 alanine aminotransferase inhibition; Q8TD30; Recombinant GPT2, coupled pyruvate oxidase/HRP Amplex Red fluorescence; Potency, µM (doses to about 57.7 µM), most hits filed as inhibitors; 100,000 tested, 0.25% active; AID 1671188; note: nearly all actives have a fitted effect of over 60% in size
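Fluorescence read-out: pyruvate from GPT2 turnover coupled to pyruvate oxidase, HRP and Amplex Red (0.2mM ThPP, 0.2U/mL PO and HRP, 50uM Amplex final). Substrates 250uM a-KG, 2mM L-alanine; enzyme 10ng/uL; 30 min RT.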
hNpr1 antagonist – antagonists of human natriuretic peptide receptor Npr1; P16066; HEK293 hNpr1 GloSensor cGMP, ANP-stimulated luminescence; Potency, µM (highest dose often 46.3 µM), hits mostly inhibitors; 76,000 tested, 1.6% active; AID 1347048; calls by dose curve; note: nearly all actives have a fitted effect of over 60% in size
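HEK293 cells stably expressing human Npr1 and cGMP GloSensor pGS-40F, loaded 2 h with 2% GloSensor reagent, given compound 30 min at room temperature. Luminescence read before and 20 min after 0.1 nM hNppA.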
3T3 cytotox – cytotoxic compounds in NIH 3T3 cells. 94,000 tested, 4.3% active. NIH 3T3 viability, CellTiter-Glo ATP luminescence, 48-72 h. Potency, µM (doses to about 96.7 µM), hits mostly inhibitors; note: nearly all actives have a fitted effect of over 55% in size
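ATP-dependent luminescence (CellTiter-Glo) served as the viability signal for NIH 3T3 cells treated with compound for 48 or 72 hr at 37 °C.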
HEK293 tox – kills HEK 293 cells | HEK 293 viability, ATP luminescence (CellTiter-Glo), 48-72 h | Potency, µM (highest dose often 115 µM), most hits filed as inhibitors | AID 1345083 | 94,000 tested, 6.6% active; note: nearly all actives have a fitted effect of over 60% in size
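Cytotoxicity was scored by loss of ATP-coupled luminescence (CellTiter-Glo) in HEK 293 cells. Compound treatment ran 48 or 72 hr at 37 degree Celsius, 5% CO2, 95% humidity.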
FLuc inh-1 – blocks purified firefly luciferase enzyme activity; P08659; purified P. pyralis luciferase, luminescence, biochemical; Potency, µM (highest dose often 115 µM), actives largely listed as inhibitors; 76,000 tested, 2.5% active; AID 1347043; note: nearly all actives have a fitted effect of over 65% in size
Target sequence (P08659 whole entry, looked up): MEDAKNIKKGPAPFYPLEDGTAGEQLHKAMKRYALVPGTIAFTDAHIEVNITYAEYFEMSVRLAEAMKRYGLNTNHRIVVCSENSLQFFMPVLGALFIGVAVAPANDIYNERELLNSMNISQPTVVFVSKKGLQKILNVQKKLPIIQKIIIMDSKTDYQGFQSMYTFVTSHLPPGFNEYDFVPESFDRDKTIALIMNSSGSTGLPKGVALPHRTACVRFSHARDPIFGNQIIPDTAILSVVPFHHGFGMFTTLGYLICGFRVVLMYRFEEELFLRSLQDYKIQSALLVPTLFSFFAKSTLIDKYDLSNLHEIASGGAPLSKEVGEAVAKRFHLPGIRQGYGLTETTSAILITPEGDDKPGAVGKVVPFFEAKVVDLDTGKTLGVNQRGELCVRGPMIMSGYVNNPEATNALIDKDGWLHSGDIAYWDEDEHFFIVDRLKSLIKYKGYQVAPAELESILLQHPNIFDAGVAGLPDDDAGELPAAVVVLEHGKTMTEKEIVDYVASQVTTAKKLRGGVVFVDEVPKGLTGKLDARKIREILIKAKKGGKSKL
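Biochemical qHTS: compound (6-point titration) added to 10uM D-luciferin plus 10uM ATP in Tris acetate pH 7.5 buffer with Mg, Tween-20 and BSA, then purified enzyme at 10nM; light output imaged.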
FLuc SDR no ATP – firefly luciferase binding stabilization, ATP absent | shares compounds with FLuc inh-1 | Purified FLuc-C-HiBiT, Nano-Glo HiBiT luminescence, no ATP | Potency, µM (highest dose often 32.7 µM), usual class: activators | 1,300 tested, 7.8% active | AID 1963318; note: nearly all actives have a fitted effect of over 55% in size
FLuc SDR ATP – stabilizes firefly luciferase with ATP present. 1,300 tested, 8.7% active. purified FLuc-C-HiBiT + ATP, HiBiT complementation luminescence. shares compounds with FLuc inh-1. AID 1963319. Potency, µM (doses to about 32.7 µM), hits mostly activators;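 note: signal reports ligand binding via conformational change of the enzyme rather than luciferase catalysis; nearly all actives have a fitted effect of over 55% in size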
FLuc inh-2 – inhibitors of firefly luciferase enzymatic activity; shares compounds with FLuc inh-1; purified FLuc-C-HiBiT enzyme, luciferin luminescence; Potency, µM (top dose mostly 32.7 µM), usual class: inhibitors; 1,300 tested, 42% active; note: nearly all actives have a fitted effect of over 70% in size
A number is an active result; i = inactive; ? = inconclusive; nt = no result shown; [ ] = remark or other dose. Unless noted, calls come from the whole dose curve; as a rule, active = well fitted curve in the direction sought with a large enough effect; inconclusive = small, poorly fitted or top-dose-only effect, or another doubt; inactive = no such curve, though single readings can be large; an effect the other way counts as inactive or inconclusive.

SMILES	GPT2 inhibitor	hNpr1 antagonist	3T3 cytotox	HEK293 tox	FLuc inh-1	FLuc SDR no ATP	FLuc SDR ATP	FLuc inh-2
O=C(Nc1cc(F)cc(F)c1)Nc1cccc(-c2ccc(N3CCOCC3)nn2)c1	i	10µM	?	32µM	1.3µM	?	?	3.1µM
Cc1ccc(NC(=O)C2CCN(c3nc(-c4ccc(C(C)C)cc4)no3)CC2)c(Cl)c1	nt	nt	nt	nt	nt	i	?	?
COc1ccc2cc(C3CN(C(=O)c4cccc(CO)n4)CCO3)ccc2c1 (stereo not drawn)	i	?	i	?	3.5µM	i	?	?
O=C(NCc1ccc(F)cc1)Nc1cccc(-c2ccc(N3CCOCC3)nn2)c1	i	?	i	?	1.26µM	?	?	1.76µM
CCOc1ccc(NC(=O)CCc2c(C)nc3cc(-c4ccc(Cl)cc4)nn3c2C)cc1	nt	nt	nt	nt	nt	i	0.99µM	2.8µM
Clc1cccc(-c2nc3ccccc3s2)c1	nt	nt	nt	nt	nt	i	i	8.8µM
CN(C(=O)c1ccc2c(c1)NC(C)(CNCc1ccccc1)CO2)c1ccccc1 (stereo not drawn)	i	i	?	?	i	nt	nt	nt
O=C(NC1CC1)C1CCN(Cc2ccccc2-c2ccccc2F)CC1	i	nt	i	i	nt	nt	nt	nt
CCOC(=O)N1CCc2c(sc(NCc3cccc(F)c3)c2C(=O)Nc2ccc(OC)cc2OC)C1	nt	nt	nt	nt	nt	i	?	2.48µM
COc1cccc(CC(=O)N2CCC3(CC2)OC(=O)N(Cc2ncccn2)C3(C)c2ccccc2)c1 (stereo not drawn)	i	i	?	i	i	nt	nt	nt
Cc1cccc(NC(=O)Cn2c(N3CCC(C)CC3)nc(C)cc2=O)c1	i	?	?	?	i	nt	nt	nt
Cc1ccccc1CC(=O)N1CCC(Cc2nc(-c3cnccn3)no2)CC1	i	i	i	i	i	nt	nt	nt
O=C(Nc1ccccc1)c1nc2c(o1)CCN(Cc1ccc(O)cc1)CC2	i	25.1µM	i	?	0.562µM	?	?	5.08µM
Cc1cc(F)ccc1OC1(C(=O)O)CCN(c2ncnc3nc[nH]c23)CC1	i	i	i	i	i	i	i	i
COc1cccc(CC(=O)N2CCC(CCn3c(C)cnc3-c3cccnc3)CC2)c1	i	nt	?	i	nt	nt	nt	nt
Cc1ccc(Nc2ccnc(N3CCC(NC(=O)Nc4ccccc4)CC3)n2)cc1	i	nt	?	?	nt	nt	nt	nt
COc1ccc(-c2nc3ccc(NS(C)(=O)=O)cc3o2)cc1	nt	nt	nt	nt	nt	i	i	?
CCOc1ccc(-c2cc(CCCC(=O)NCCc3ccc(SC)cc3)no2)cc1	nt	nt	nt	nt	nt	i	?	3.1µM
Clc1ccc(Nc2ncc(-c3cccnc3)c3c2OCC3)cc1	i	i	?	?	5µM	i	i	?
COc1ccc(NC(=O)c2cc3ccccc3o2)c(OC)c1	nt	nt	nt	nt	nt	i	i	?
O=C1NCc2ccccc2CC12CCCN(Cc1c[nH]c3ccccc13)C2 (stereo not drawn)	i	nt	?	?	nt	nt	nt	nt
Cc1ccc(C(=O)N2CCC(F)(C(=O)N3CCOCC3)CC2)s1	i	nt	i	i	nt	nt	nt	nt
C#CCNC(=O)c1ccc2nnc(Cc3ccc(OC)cc3)n2c1	i	nt	i	i	nt	nt	nt	nt
c1ccc(Nc2cc3c(cn2)CN(Cc2ccsc2)CCN3)cc1	?	i	56.2µM	?	10µM	i	i	14.3µM
C=CCN1C[C@@H]2C[C@@H](C(=O)NC)N(C(=O)CCc3ccccc3)c3cccc(c32)C1=O	?	nt	?	i	nt	nt	nt	nt
SMILES	GPT2 inhibitor	hNpr1 antagonist	3T3 cytotox	HEK293 tox	FLuc inh-1	FLuc SDR no ATP	FLuc SDR ATP	FLuc inh-2
O=C(COc1ccc(F)cc1)N1CCCCCC1c1nnc(-c2ccccc2)o1 (stereo not drawn)	i	nt	?	?	nt	nt	nt	nt
O=C(NCc1cccs1)C1CCN(Cc2ccccc2-c2cccnc2)CC1	i	nt	i	?	nt	nt	nt	nt
CCCCn1c(=O)c(C(=O)N2CCC(c3ccccc3)CC2)nc2cccnc21	i	nt	?	?	nt	nt	nt	nt
Cc1ccc(-n2nc(C)c([C@@H]3C=C[C@@H](NC(=O)Nc4ccc(Cl)cc4)C3)c2C)cc1Cl	i	?	28.2µM	15.8µM	10µM	i	i	?
O=C1CC(c2ccccc2)N(C(=O)CNC(=O)Nc2ccc3c(c2)OCCO3)CCCCCN1 (stereo not drawn)	i	i	i	i	10µM	i	i	?
Cc1ccc(-c2ncc(NC(=O)c3ccccc3F)cn2)cc1	i	?	i	i	0.562µM	i	?	1.97µM
Cn1ccc2c(C(=O)NCCc3cnc[nH]3)nc(-c3ccc(N4CCOCC4)cc3)cc21	i	i	?	?	1µM	?	?	4.5µM
O=C1c2cnc(-c3cccc(CO)c3)nc2OCCN1c1cccc(C(F)(F)F)c1	i	?	18µM	?	11µM	i	i	?
CN(C)c1cccc(C(=O)NC2CCN(c3cc(-c4ccc(Cl)cc4)[nH]n3)CC2)c1	i	?	32µM	?	7.1µM	i	9.9µM	6.2µM
COc1cccc(CC(=O)NCCn2ccn3nc(-c4ccc(C)c(C)c4)cc3c2=O)c1	i	i	?	79.4µM	12.6µM	i	i	?
O=C(c1c(-c2ccccc2)cc(=O)n2c1CCC2)N1CCCC1	i	nt	i	i	nt	nt	nt	nt
CCCCCNC(=O)c1nc2cccnc2n(Cc2ccc(OC)cc2)c1=O	i	nt	?	?	nt	nt	nt	nt
COC(=O)c1ccc2nc(C[C@@H]3C[C@@H](C(C)C)[C@H](CNC(=O)N4CCOCC4)C=C3C)[nH]c2c1	i	i	?	?	i	nt	nt	nt
CCCC(=O)N1Cc2ccccc2CC2(CCCN(Cc3ccccc3)C2)C1 (stereo not drawn)	i	nt	?	?	nt	nt	nt	nt
CN(CC1CCOCC1)C(=O)c1cccc(Cl)c1	i	i	i	i	i	nt	nt	nt
Fc1ccc(Nc2ncc(-c3cccnc3)c3c2OCC3)cc1	i	i	?	i	11µM	i	i	?
N#Cc1c(NC(=O)c2cccc3ccccc23)sc2c1CCCC2	i	nt	nt	nt	nt	i	i	i
CC1CCCN(c2ncnc3c2cnn3-c2cccc(Cl)c2)C1 (stereo not drawn)	nt	nt	nt	nt	nt	11µM	?	0.79µM
O=C(Nc1cccc(-c2ccc(N3CCOCC3)nn2)c1)Nc1ccccc1F	i	?	?	18µM	1.6µM	?	?	2.8µM
Cc1ccc(NC(=O)CC2CCCN(c3cnn(CC4CC4)c(=O)c3)C2)cc1 (stereo not drawn)	i	i	?	i	i	nt	nt	nt
O=C(c1cc(COc2c(F)cccc2F)on1)N1CCCCC1CCc1ccccc1 (stereo not drawn)	i	i	i	i	i	nt	nt	nt
CCOc1ccccc1CN1C[C@@H](CO)[C@H](NC(=O)C2CC2)C1	i	i	i	i	i	nt	nt	nt
C[S+](=O)([O-])c1ccc(-c2cc(C(=O)N3CCC(C#N)CC3)nn3cccc23)cc1	i	nt	i	?	nt	nt	nt	nt
